# PAD4 inh: PAD4 (human) enzyme inhibition. actives 0.41% (n = 330,000). recombinant PAD4, RCA probe fluorescence polarization. inhibition, % at 6.36 µM;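 active means percent inhibition above a cutoff equal to the mean of all tested compounds plus 3 SD, cut at about 15% in these data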;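 further: 0% = PAD4 with RCA probe and DMSO and 100% = probe without PAD4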
# PME-1 primary: PME-1 (human) inhibition; Q9Y570; recombinant PME-1, FP-Rh probe fluorescence polarization; inhibition, % at 5.9 µM; actives 0.53% (n = 320,000); AID 2130;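 active means inhibition above the campaign mean of all compounds plus 3 SD, cut at about 26% in these data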;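 further: competitive labeling of PME-1 active site by serine hydrolase directed probe; 0% = PME-1 with DMSO and 100% = wells lacking PME-1 enzyme; inhibitors block probe labeling so polarization falls and inhibition rises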
# Fam108B counter: Fam108B inhibition, counter-screen for RBBP9 inhibitors; recombinant Fam108B, FP-Rh probe fluorescence polarization; inhibition, % at 9.51 µM; actives 0.33% (n = 300,000); AID 1947;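 active means inhibition above the screen mean inhibition plus 3 SD, computed separately per campaign, cut at about 18% in these data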;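 further: inhibitors lower polarization as less probe binds the enzyme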
# pPAFAH inh: pPAFAH (human) enzyme inhibition; recombinant pPAFAH, FP-rhodamine probe fluorescence polarization; inhibition, % at 3.39 µM; AID 463082; actives 1.5% (n = 330,000);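 active means inhibition above the mean inhibition across the screen plus 3 SD, cut at about 25% in these data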;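 further: inhibitors block binding of the rhodamine activity-based probe so polarization drops; 0% = enzyme with DMSO and 100% = wells lacking pPAFAH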
# Target sequence (Q13093 whole entry, looked up): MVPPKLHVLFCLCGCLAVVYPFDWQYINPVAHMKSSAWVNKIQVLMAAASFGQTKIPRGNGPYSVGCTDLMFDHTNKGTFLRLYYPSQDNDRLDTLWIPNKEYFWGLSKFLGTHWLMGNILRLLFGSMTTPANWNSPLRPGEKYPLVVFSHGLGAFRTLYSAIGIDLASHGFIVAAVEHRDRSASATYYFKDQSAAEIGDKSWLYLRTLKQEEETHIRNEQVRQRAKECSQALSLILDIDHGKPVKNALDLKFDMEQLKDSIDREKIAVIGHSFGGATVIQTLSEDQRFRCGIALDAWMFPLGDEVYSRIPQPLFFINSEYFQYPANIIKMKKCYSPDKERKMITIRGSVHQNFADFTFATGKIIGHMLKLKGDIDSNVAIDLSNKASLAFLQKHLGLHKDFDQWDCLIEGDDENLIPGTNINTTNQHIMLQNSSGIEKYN
# GSTO1 inh: GSTO1 inhibition, counter-screen for RBBP9 inhibitors | recombinant GSTO1, activity-based probe fluorescence polarization | actives 1.1% (n = 300,000) | inhibition, % at 5.96 µM;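 active means inhibition above the campaign mean inhibition plus 3 SD, cut at about 35% in these data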;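 further: 0% = GSTO1-1 with DMSO and 100% = wells lacking GSTO1-1 enzyme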
# Fam108b inh conf: confirmation of mouse Fam108b serine hydrolase inhibitors; shares compounds with Fam108B counter; recombinant Fam108b, FP-Rh probe fluorescence polarization; inhibition, % at 9.51 µM; actives 44% (n = 930); AID 1978;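 active means inhibition above a limit from the primary screen, the mean over all compounds plus 3 SD, cut at about 19% in these data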;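 further: 0% = median of active Fam108b wells and 100% = catalytically dead S170A mutant; inhibitors free the probe so polarization falls as inhibition rises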
# Fam108b ABPP HTS: mouse ABHD17B inhibition | actives 44% (n = 260) | shares compounds with Fam108B counter | recombinant Fam108b, gel-based ABPP, fluorophosphonate probe | inhibition, % at 20 µM; in the data active means inhibition above about 40%
# The depositor's hits bear a star; . = no result shown. Rows were chosen to be rich in hits. Some 2.3% of all compounds tested hit in one or more screens of this group.
SMILES,PAD4 inh,PME-1 primary,Fam108B counter,pPAFAH inh,GSTO1 inh,Fam108b inh conf,others
O=C(CN1C(=O)S/C(=C\c2cc(Cl)c(O)c(Cl)c2)C1=O)Nc1ccccc1,2,23,23*,25*,27,19*,
CCOC(=O)CSc1nc2cc3c(cc2cc1C#N)OCO3,1,22,-2,1,-3,.,
COc1ccccc1NS(=O)(=O)c1ccc(NC(C)=O)cc1,4,4,-2,4,-4,.,
NS(=O)(=O)c1ccc(N/N=C/c2ccc(C(=O)O)cc2)c([N+](=O)[O-])c1,2,-2,2,7,-10,.,
O=C(O)CCCN1C(=O)/C(=C\c2ccc(-c3nc4ccccc4s3)o2)SC1=S,-5,-5,20*,30*,22,11,
CCOC(=O)N(C)S(=O)(=O)c1ccccc1[N+](=O)[O-],1,4,4,0,1,.,
COC(=O)c1nc(-c2ccccc2)oc1N1CCOCC1,3,-2,-4,-1,10,.,
CCN(CC)c1ccc(/C=C(\C#N)C(=O)c2ccc(Br)cc2)cc1,-11,15,61*,-4,-43,54*,Fam108b ABPP HTS=0
NC1=NC2CS(=O)(=O)CC2S1 (centres undefined),3,3,2,4,1,.,
O=C(NCCc1ccc(Cl)cc1)C1CCCN1C(=O)Nc1ccccc1 (centres undefined),0,4,31*,1,3,3,
COc1cccc(Nc2nc(-c3ccccc3O)nc3ccccc23)c1,0,-17,-7,-9,-22,.,
CC(C)(C)NC(=O)CN(C(=O)CN1C(=O)C(=O)c2ccccc21)C(C)(C)C,-3,-5,-1,3,6,.,
CCOC(=O)c1sc(NC(=O)c2ccc(Cl)s2)cc1C,1,-6,-1,3,2,.,
COCc1cc(=O)[nH]c(N2CCN(Cc3ccc4c(c3)OCO4)CC2)n1,8,-3,-6,-3,4,.,
On1onc2c3cc(-c4ccccc4)nc3ccc21,1,45*,27*,19,6,21*,
COc1ccc(CC(=O)OCC(=O)NNC(=O)c2ccccc2)cc1,-1,.,.,18,.,.,
O=[N+]([O-])c1cc(Cl)cc(/C=N/NC(=S)Nc2ccc(S(=O)(=O)N3CCOCC3)cc2)c1O,-8,19,39*,52*,14,31*,
COc1cccc(C(=O)COc2cccc(NC(=O)c3cccc([N+](=O)[O-])c3)c2)c1,-3,23,24*,1,-35,24*,
O=C1[C@@H]2Cc3c([nH]c4ccccc34)C(c3ccccc3)N2C(=O)CN1C1CC1 (some centres undefined),-4,27*,19*,22,6,6,
Cc1nnc(N/N=C/c2ccc([N+](=O)[O-])cc2)n1N,5,-1,3,3,-1,.,
Cc1cccc2c(N=Nc3ccc(S(=O)(=O)Nc4ccc(Cl)cc4)cc3[N+](=O)[O-])c(O)[nH]c12,-6,23,20*,33*,-41,-23,
COC(=O)c1cc(C(=O)OCC(=O)Nc2ccc(N3CCOCC3)cc2)cc([N+](=O)[O-])c1,5,.,.,2,.,.,
O=C(Nc1cc2c(oc1=O)CCCC2=O)c1ccc(Cl)cc1,-4,-11,0,14,20,.,
Cc1ccnc(N=Cc2nc(-c3ccccc3Br)oc2O)c1,-2,-7,22*,0,3,80*,Fam108b ABPP HTS=75*
O=[N+]([O-])c1cccc(-c2nc(-c3cccs3)c(-c3cccs3)[nH]2)c1,-1,32*,26*,28*,-3,7,
SMILES,PAD4 inh,PME-1 primary,Fam108B counter,pPAFAH inh,GSTO1 inh,Fam108b inh conf,others
COc1ccc(CN2C(=O)c3c(c(C)n(C)c3C)C2C(=O)NC2CCC(C)CC2)cc1 (centres undefined),-2,-5,24*,1,7,-2,
CCc1ccc(CN(C)C(=O)c2ccc3c(c2)OCCO3)cc1,-1,-7,-2,7,-9,.,
O=C(O)c1[nH]c2ccccc2c1C=NCc1ccccc1Cl,-6,4,0,1,11,.,
COc1cc2cc(C)c(SCC(=O)N3CCN(C(=O)c4ccco4)CC3)nc2cc1OC,3,3,1,7,8,.,
Cc1ccc2nc(/C(C#N)=C\c3ccc(N4CCCCC4)c([N+](=O)[O-])c3)[nH]c2c1,-4,68*,31*,9,-10,0,
CN(C)c1ccc(N=Cc2nc(-c3ccccc3)oc2O)cc1,9,1,7,6,24,.,
COc1cc(OC)c(-c2c3cc(O)c(=O)cc-3oc3cc(O)c(O)cc23)cc1OC,-121,-299,-298,-146,-181,.,
Cc1ccc(/C=C/S(=O)(=O)NCCC(=O)NCc2ccc(F)cc2)cc1,-3,2,.,6,.,.,
O=[N+]([O-])c1ccc(-c2nc(-c3cccs3)c(-c3cccs3)[nH]2)cc1,-19,42*,24*,1,-20,20*,
Fc1ccc2nc(Nc3nc4cc5c(cc4s3)OCCO5)sc2c1,-4,72*,21*,13,8,12,
Cc1ccc(N=Nc2ccc3ccccc3c2O)cc1,-6,-5,28*,-1,3,9,
CC(=O)Nc1ccc(NC(=O)CSc2ccc([N+](=O)[O-])cn2)cc1,-2,-13,-4,-4,8,.,
Brc1ccc(N/N=C(/N=Nc2nn[nH]n2)c2ccccc2)cc1,0,51*,25*,61*,25,28*,
CCN(C(=O)Cn1nc(C)c([N+](=O)[O-])c1C)c1c(N)n(Cc2ccccc2)c(=O)[nH]c1=O,-2,-6,1,-2,-1,.,
CCc1cc(C(=O)OC)c(NC(=O)CSc2nccn2C)s1,0,5,5,6,0,.,
COC(=O)c1sccc1NC(=O)Nc1cccc(F)c1,-2,1,-5,5,-5,.,
COc1cccc(N=Nc2ccc3ccccc3c2O)c1,-7,7,19*,-1,0,5,
Cn1c(=O)c(=O)n(C)c2cc(S(=O)(=O)N3CCN(c4cccc(C(F)(F)F)c4)CC3)ccc21,-2,-5,4,4,-1,.,
O=C(Cc1ccccc1)Nc1ccc(N2CCN(Cc3ccccc3F)CC2)cc1,-3,-5,1,0,-4,.,
CN(C)c1ccc(NC(=O)CSc2nc(N)c(C(=O)Nc3ccc(N(C)C)cc3)s2)cc1,2,20,19*,8,20,-6,
COc1cc(/C=C2/C(=O)NN(c3cccc(C)c3)C2=O)cc([N+](=O)[O-])c1O,-1,6,83*,14,8,6,
